Source: PubChem (Sanford-Burnham Center for Chemical Genomics)
The list is not random: actives were taken first. Their share in the collection is about 3%.
SENP8 block-1 = inhibitors of human SENP8 protease; recombinant SENP8, Nedd8 substrate fluorescence; inhibition, % at 20 µM; hit rate 0.64% among 360,000; in the data active = inhibition mostly above about 40%, no sharp cut-off; inactive = mostly below about 27%
C8 TRAIL sens = sensitizes caspase-8 expressing cells to TRAIL; NB7+C8 cells + TRAIL, ATPlite viability luminescence; inhibition (viability loss, TRAIL sensitization), % at 10 µM; hit rate 1% among 360,000; AID 624354;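 active = compounds causing at least 50% loss of cell viability in the single-dose screen, relative to plate controls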
SENP8 block-2 = blocks the human protease SENP8. Q96LD8. purified SENP8, Z-RLRGG-aminoluciferin cleavage, luminescence. inhibition, % at 10 µM. hit rate 1.2% among 330,000; in the data active = inhibition above about 50%
PPC-1+TRAIL kill = compounds killing PPC-1 cancer cells with TRAIL present (potentiator screen, no TRAIL-free arm); PPC-1 cells + TRAIL, ATPLite viability luminescence; cell killing (% activity), % at 4 µM or 5 µM; hit rate 0.41% among 220,000; AID 1443;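 active = cell killing above 50% in the first pass at 4 µM, then a duplicate retest at 5 µM averaging 50% or more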;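 note: plate controls were cells with TRAIL plus DMSO for no effect and medium-only wells lacking cells for full effect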
SENP6 inh = SENP6 protease inhibition. Q9GZR1. Recombinant SENP6 catalytic domain, aminoluciferin luminescence. inhibition, % at 10 µM. hit rate 1.8% among 330,000;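 active = inhibition above about 50% at the single tested dose, limit read from the data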;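 note: plate controls were DMSO wells with enzyme for no effect and DMSO wells lacking enzyme for full effect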
Target sequence (Q9GZR1 628-1112 limits assumed): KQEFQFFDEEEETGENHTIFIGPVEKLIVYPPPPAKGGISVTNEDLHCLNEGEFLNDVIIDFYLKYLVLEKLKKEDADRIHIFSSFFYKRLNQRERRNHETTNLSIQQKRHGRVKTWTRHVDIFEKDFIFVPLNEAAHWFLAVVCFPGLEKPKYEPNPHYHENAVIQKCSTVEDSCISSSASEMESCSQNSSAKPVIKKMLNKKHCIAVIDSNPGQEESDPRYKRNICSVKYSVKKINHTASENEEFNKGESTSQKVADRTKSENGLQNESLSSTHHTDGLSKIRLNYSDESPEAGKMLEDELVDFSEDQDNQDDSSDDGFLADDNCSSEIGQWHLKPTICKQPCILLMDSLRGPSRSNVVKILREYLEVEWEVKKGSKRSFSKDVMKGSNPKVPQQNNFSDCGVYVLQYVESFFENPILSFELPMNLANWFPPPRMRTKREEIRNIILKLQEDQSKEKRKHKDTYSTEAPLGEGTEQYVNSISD
SENP7 inh = inhibitors of human SENP7 protease | Q9BQF6 | recombinant SENP7, Z-RLRGG-aminoluciferin luminescence, 40 min | inhibition, % at 5 µM | hit rate 1.5% among 330,000 | AID 434973;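 active = inhibition above about 50% at the single test dose, limit read from the data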;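 note: plate controls were DMSO with enzyme for no effect and no enzyme buffer wells for full effect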
SENP8 conf = human SENP8 inhibition, confirmed | hit rate 40% among 6,200 | Recombinant SENP8, Z-RLRGG-aminoluciferin luminescence, 60 min | inhibition, % at 12.5 µM | AID 488912 | shares compounds with SENP7 inh;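 active = mean inhibition across replicates above about 50%, limit read from the data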
SENP6 confirm = human SENP6 inhibition, confirmed. inhibition, % at 12.5 µM. shares compounds with SENP7 inh. hit rate 58% among 6,200. recombinant SENP6, Z-RLRGG-aminoluciferin luminescence
SENP7 conf = human SENP7 inhibition, confirmed; shares compounds with SENP7 inh; recombinant SENP7, Z-RLRGG-aminoluciferin luminescence, 40 min; inhibition, % at 12.5 µM; hit rate 69% among 6,200
Casp3 SENP sel = inhibits human caspase-3 in SENP selectivity test; inhibition, % at 12.5 µM; purified caspase-3, Z-DEVD-aminoluciferin luminescence, 60 min; shares compounds with SENP7 inh; AID 488918; hit rate 60% among 6,200;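 active = mean inhibition above about 50%, limit read from the data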;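 note: plate controls were enzyme with DMSO for no effect and wells without caspase-3 for full effect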
SENP luc ctr = luminescence interference (SENP counter-screen). shares compounds with SENP7 inh. Pre-incubated SENP8/Z-RLRGG-aminoluciferin, luciferase luminescence interference. inhibition, % at 12.5 µM. hit rate 39% among 6,200;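 active = mean inhibition above about 50% when retested at one dose, limit read from the data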;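 note: plate controls were DMSO wells with completed reaction for no effect and substrate without enzyme for full effect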
Active calls of the source: *; i = inactive; nt = no result given.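 Rule for the calls, unless noted: active = mean inhibition above about 50% in the one-dose retest (limit read from the data); inactive = the rest.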

SMILES	SENP8 block-1	C8 TRAIL sens	SENP8 block-2	PPC-1+TRAIL kill	SENP6 inh	SENP7 inh	SENP8 conf	SENP6 confirm	SENP7 conf	Casp3 SENP sel	SENP luc ctr
COc1cc(C(=O)N=c2sc3ccccc3n2C)cc(OC)c1OC	-401	1	-14	14	-22	2	nt	nt	nt	nt	nt
CCOc1ccc2nc(NC(=O)c3cccnc3)sc2c1	-133	35	71*	33	84*	86*	12	20	41	40	6
C(=C\n1nnc2ccccc21)/c1ccccn1	14	-3	74*	nt	76*	79*	81*	80*	96*	89*	74*
Cc1ccc(-n2nc(C)c(C(=O)N3CCN(C(=O)c4ccco4)CC3)c2-n2cccc2)cc1	-4	-2	0	nt	3	-7	nt	nt	nt	nt	nt
COC(=O)C1=CO[C@@H](O[C@@H]2OC(CO)[C@@H](O)[C@@H](O)[C@@H]2O)C2C1CC[C@]2(C)O (stereo not given in full)	30	-3	-7	nt	2	-4	nt	nt	nt	nt	nt
CC[C@H](NC(=O)CC[C@H]1O[C@@H](n2cnc3c(NC(=O)c4ccccc4)ncnc32)[C@H](O)[C@@H]1O)c1ccccc1	21	-3	nt	nt	nt	nt	nt	nt	nt	nt	nt
Cc1cc(N2O[C@H]3C=C[C@@H]2C3)no1	6	8	nt	nt	nt	16	nt	nt	nt	nt	nt
O=C(Nc1ccc(Cl)cn1)c1cc2ccccc2o1	8	42	59*	22	74*	79*	9	64*	82*	70*	28
Cc1cccnc1CNC(=O)C1CCC(=O)N(CCc2cccc(F)c2)C1 (stereo not given)	4	-7	-1	nt	-2	9	nt	nt	nt	nt	nt
CC1N(C(=O)N2CCOCC2)CCN1S(=O)(=O)c1cccc(C(F)(F)F)c1 (stereo not given)	13	-3	7	nt	8	4	nt	nt	nt	nt	nt
COc1cc([N+](=O)[O-])ccc1-c1ccc(/C=C2\C(=O)ON=C2c2ccccc2)o1	32	-8	nt	nt	nt	nt	nt	nt	nt	nt	nt
O=C(NCC1CCCN1S(=O)(=O)c1cccs1)c1c(F)cccc1F (stereo not given)	-34	2	-11	nt	-6	-15	nt	nt	nt	nt	nt
Nc1ccc(Br)c2cccnc12	35	4	75*	10	85*	62*	27	63*	33	2	-3
O=C(CCS(=O)(=O)CCN1CCOCC1)NCNC(=O)CCS(=O)(=O)CCN1CCOCC1	17	3	1	nt	-9	6	nt	nt	nt	nt	nt
COc1ccc(C2=NN(CCC(=O)NCc3cccs3)C(=O)CC2)cc1	18	-20	-2	3	-4	2	nt	nt	nt	nt	nt
O=C1CC(c2ccc3c(c2)OCCO3)Oc2ccc([N+](=O)[O-])cc21 (stereo not given)	20	64*	96*	nt	99*	98*	44	98*	101*	51*	20
COc1ccc(/C=C2\N=C(C)OC2=O)cc1[N+](=O)[O-]	15	-24	-2	11	-10	-5	nt	nt	nt	nt	nt
O=C(Nc1ccc(Cl)cc1[N+](=O)[O-])c1ccc2c(c1)OCCO2	9	19	-16	nt	17	64*	15	10	8	6	-5
Nc1ccc2c(c1)C(=O)c1ccccc1-2	10	-19	-11	nt	-6	-5	nt	nt	nt	nt	nt
CCOC(=O)c1c2c3c(cccc3n(C)c1=O)C(=O)c1ccccc1-2	17	-15	10	nt	25	-2	nt	nt	nt	nt	nt
COc1ccc(Cn2c(O)c(C=Nc3ccccc3)c3ccccc3c2=O)cc1	28	-4	-1	18	36	20	nt	nt	nt	nt	nt
O=[N+]([O-])c1ccc(N/N=C/c2cccc(O)c2O)c(S(=O)(=O)N2CCOCC2)c1	7	22	8	16	-1	13	nt	nt	nt	nt	nt
CCSc1ccccc1C(=O)Nc1cc(C)on1	20	6	-4	-12	13	1	nt	nt	nt	nt	nt
COc1cc2sc3ccc(C#CC4(O)CCCCC4)cc3c(=O)c2cc1OC	-473	75*	94*	nt	98*	99*	66*	70*	91*	81*	24
COc1ccccc1OCC(=O)NNC(=O)C1CCN(c2ncnc3sc(C)c(C)c23)CC1	6	2	1	nt	2	-7	nt	nt	nt	nt	nt
SMILES	SENP8 block-1	C8 TRAIL sens	SENP8 block-2	PPC-1+TRAIL kill	SENP6 inh	SENP7 inh	SENP8 conf	SENP6 confirm	SENP7 conf	Casp3 SENP sel	SENP luc ctr
Clc1ccccc1Nc1nc(-c2cccnc2)cs1	20	45	74*	nt	88*	83*	89*	86*	97*	66*	53*
O=C(O)c1cccc2c1C(=O)c1ccc(-c3ccc(Cl)c(C(F)(F)F)c3)cc1S2(=O)=O	-2	14	-4	nt	13	-4	nt	nt	nt	nt	nt
CC1Cc2cc(/C=C3/SC(=S)NC3=O)ccc2O1 (stereo not given)	22	23	67*	29	74*	2	11	76*	84*	47	0
CCCCC(=O)N1CCN(c2nc3ccc(F)cc3s2)CC1	1	11	73*	nt	84*	82*	78*	75*	95*	89*	49
Cc1cccc(C(=O)Nc2cccc(C(=O)N/N=C/c3ccc4c(c3)OCO4)c2)c1	-148	39	34	nt	50*	-7	58*	46	46	47	26
CC(C)C(=O)N1CCN(c2ccccc2NC(=O)c2ccco2)CC1	10	9	2	nt	103*	-9	-7	-6	-7	2	3
Cc1ccnc(NC(=O)c2ccc(C(=O)c3ccccc3)cc2)c1	-1	69*	73*	nt	80*	70*	72*	69*	93*	85*	78*
CCOC(=O)C1(C)CCCN(C(=O)c2cccc(OC(F)(F)F)c2)C1 (stereo not given)	6	-8	nt	nt	nt	nt	nt	nt	nt	nt	nt
Brc1ccc2nc(-c3c[nH]c4ccccc34)cn2c1	-157	37	79*	12	81*	24	49	90*	97*	68*	90*
Nc1ccc(Br)c2c1C(=O)c1ccccc1C2=O	nt	nt	2	-16	-8	12	nt	nt	nt	nt	nt
CCOC(=O)NNc1ccc2nonc2c1[N+](=O)[O-]	nt	nt	61*	2	64*	12	66*	80*	42	30	6
CCn1c(C)nc2cc(C(=O)NNC(=O)c3ccc(C)cc3)ccc21	-41	1	4	nt	2	6	nt	nt	nt	nt	nt
COc1cc(Cl)ccc1OCc1cc(C(=O)NCCCN2CCCC2=O)no1	3	-2	-10	nt	-11	16	nt	nt	nt	nt	nt
O=C(c1cc(-c2ccccc2Cl)on1)N1CCCC1	9	41	57*	nt	72*	63*	9	64*	90*	78*	66*
O=C(CN1C(=O)c2cccc([N+](=O)[O-])c2C1=O)OCC(=O)N1CCCCC1	22	9	-7	nt	-5	-13	nt	nt	nt	nt	nt
O=C(O)c1ccccc1/C=N/NC(=O)C1CCCCC1	6	7	0	-3	11	-1	nt	nt	nt	nt	nt
O=C1C=C(Nc2ccc(O)cc2)C(=O)c2ccccc21	40	43	96*	12	97*	96*	64*	98*	103*	97*	53*
